Assay [1] can be described thus: qHTS assay to identify small molecule agonists of the estrogen receptor alpha (ER-alpha) signaling pathway in the presence of an antagonist - cell viability counter screen (AID 1259386).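 Further: cells exposed to compounds for 22 h at 37 °C before the viability read; nearly all actives have a fitted effect of over 30% in size.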 Further: potency means the concentration at half of the fitted maximal effect. In outline: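 Fluorescent CellTiter-Fluor viability signal from VM7Luc4E2 cells, with the reagent added during the final hour of a 22hr compound exposure at 37C in the presence of 10.0nM ICI-182,780.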
(In general: In qHTS, concentration-response curves come from the screen itself.)

In assay [2] the target is Progesterone receptor (Homo sapiens) (UniProt P06401). Put plainly: qHTS assay to identify small molecule agonists of the progesterone receptor (PR) signaling pathway (AID 1346784; calls by dose curve; further: nearly all actives have a fitted effect of over 30% in size). In outline: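 PR-UAS-bla HEK 293T cells carrying a UAS-driven beta-lactamase reporter were seeded in medium with 2% charcoal-stripped FBS, preincubated 6 hr at 37C, then exposed to compounds in DMSO for 16 hr; agonism was read by LiveBLAzer B/G FRET fluorescence.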
Chain of Progesterone receptor (Homo sapiens) (P06401 whole entry, looked up): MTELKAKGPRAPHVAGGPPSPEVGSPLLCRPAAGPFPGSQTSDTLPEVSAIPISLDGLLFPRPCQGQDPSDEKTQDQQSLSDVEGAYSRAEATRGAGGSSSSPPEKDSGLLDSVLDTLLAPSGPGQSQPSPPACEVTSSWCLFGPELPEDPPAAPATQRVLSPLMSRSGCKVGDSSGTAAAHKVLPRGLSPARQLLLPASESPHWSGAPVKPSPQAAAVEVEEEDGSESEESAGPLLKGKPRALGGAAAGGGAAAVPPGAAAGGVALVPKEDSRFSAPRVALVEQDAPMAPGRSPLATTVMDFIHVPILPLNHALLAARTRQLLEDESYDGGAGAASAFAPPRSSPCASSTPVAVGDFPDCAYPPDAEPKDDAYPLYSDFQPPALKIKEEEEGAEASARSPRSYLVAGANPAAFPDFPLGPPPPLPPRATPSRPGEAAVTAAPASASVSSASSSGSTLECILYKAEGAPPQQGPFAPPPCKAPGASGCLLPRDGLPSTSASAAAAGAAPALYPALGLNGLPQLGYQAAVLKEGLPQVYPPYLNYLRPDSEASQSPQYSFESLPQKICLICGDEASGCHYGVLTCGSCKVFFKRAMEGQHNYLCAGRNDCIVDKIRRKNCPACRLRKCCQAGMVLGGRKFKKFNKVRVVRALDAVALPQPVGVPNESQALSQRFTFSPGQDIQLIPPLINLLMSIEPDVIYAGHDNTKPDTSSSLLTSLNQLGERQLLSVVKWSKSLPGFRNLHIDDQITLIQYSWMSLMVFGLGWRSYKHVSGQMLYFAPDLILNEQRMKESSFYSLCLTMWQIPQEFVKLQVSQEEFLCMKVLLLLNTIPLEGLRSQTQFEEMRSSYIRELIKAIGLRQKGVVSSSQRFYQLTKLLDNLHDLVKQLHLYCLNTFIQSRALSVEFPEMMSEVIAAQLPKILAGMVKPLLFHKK

For assay [3] the target is unchanged. The experiment in a line: qHTS assay to identify small molecule antagonists of the progesterone receptor (PR) signaling pathway (AID 1346795; active means well fitted inhibition curve with a large enough effect in the signal ratio in the repeat runs, not every such curve was filed as active; the % refers to the signal ratio; further: potency means the concentration at half of the fitted maximal effect). In outline:
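PR-UAS-bla HEK293T cells carrying a UAS-driven beta-lactamase reporter were plated in medium with 2% charcoal-stripped FBS and rested 6 hr at 37C. Compounds were added with 1 nM R5020 (final) for 16 hr, then FRET substrate loaded 2 hr at room temperature.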

Assay [4] in a line: qHTS assay to identify small molecule antagonists of the progesterone receptor (PR) signaling pathway - cell viability counter screen (AID 1346798). Further: series mostly up to about 92 µM; nearly all actives have a fitted effect of over 50% in size. In outline: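 PR-UAS-bla HEK293T cells in medium with 2% charcoal-stripped FBS were treated with compounds plus R5020 for 16 hr at 37C. Cell viability was then read by CellTiter-Glo luminescence after 30 min at room temperature in the same wells.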

Assay [5] can be described thus: qHTS assay to identify small molecule agonists of the progesterone receptor (PR) signaling pathway - cell viability counter screen (AID 1346799; calls by dose curve; further: nearly all actives have a fitted effect of over 45% in size). In outline:
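PR-UAS-bla HEK293T cells, 3,000 per well in medium with 2% charcoal-stripped FBS, were preincubated 6 hr at 37C, then exposed to compounds for 16 hr; viability was read as CellTiter-Glo luminescence after 30 min at room temperature.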

Assay [6] can be described thus: qHTS assay to identify small molecule antagonists of the TGF-beta/Smad signaling pathway - cell viability counter screen (AID 1346824). Further: nearly all actives have a fitted effect of over 50% in size. In outline: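 SBE-bla HEK 293T cells, incubated overnight, then compound plus 0.25 ng/mL TGF-beta1 (stock added) for 5 hr at 37 C. Viability was read in the same wells by CellTiter-Glo luminescence after 30 min at room temperature.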

Assay [7] is described as follows: qHTS assay to identify small molecule agonists of the TGF-beta/Smad signaling pathway - cell viability counter screen (AID 1346829). Further: top concentration of the series differs between compounds; nearly all actives have a fitted effect of over 45% in size. In outline:
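HEK 293T SBE-bla line, 5 hr compound exposure at 37 C, multiplexed CellTiter-Glo viability read by luminescence.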

Assay [8] is described as follows: qHTS assay to identify small molecule agonists of the TGF-beta/Smad signaling pathway (AID 1346859; active means well fitted activation curve with a large enough effect in the signal ratio in the repeat runs, not every such curve was filed as active; the % refers to the signal ratio; further: series mostly up to about 77 µM). In outline: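 HEK 293T cells stably carrying a beta-lactamase reporter driven by the Smad binding element were seeded overnight, exposed to DMSO-dissolved compounds for 5 hr at 37 C, 5% CO2, then loaded with FRET substrate for 2 hr at room temperature.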
Assay [9] addresses Thyrotropin-releasing hormone receptor (Homo sapiens) (UniProt P34981). The experiment in a line: qHTS assay to identify small molecule antagonists of the thyrotropin-releasing hormone receptor (TRHR) signaling pathway (AID 1346877; active means well fitted inhibition curve with a large enough effect in the repeat runs, not every such curve was filed as active; further: series mostly up to about 51 µM). In outline: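 In this cell-based calcium flux format, HEK293 cells expressing TRHR received test compound for 5 min before the agonist TRH (1 nM final). Dye loading lasted 2 h at 37 °C.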

For assay [10] the target is unchanged. Put plainly: qHTS assay to identify small molecule agonists of the thyrotropin-releasing hormone receptor (TRHR) signaling pathway (AID 1346891; calls by dose curve; further: series mostly up to about 58 µM). In outline: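 TRHR-expressing HEK293 cells were plated 18 h at 37 °C/5% CO2, loaded with calcium dye 2 h at 37 °C, then given compound in DMSO; fluorescence was read kinetically for 3 min at 1 s intervals.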
Assay [11] can be described thus: Human pregnane X receptor (PXR) small molecule agonists, qHTS cell viability counter screen (AID 1346977). Further: nearly all actives have a fitted effect of over 50% in size. Further: potency means the concentration at half of the fitted maximal effect. In outline:
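PXR-Luc HepG2 cells in medium with 5% charcoal-stripped FBS were pre-incubated 5hr, then exposed to compounds for 24hr at 37C. Viability was read in the same wells by CellTiter-Fluor fluorescence, reagent added after 23hr with a 1hr incubation.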

Assay [12] can be described thus: Caspase-3/7 induction in HepG2 cells by small molecules, qHTS assay (AID 1346978). Further: nearly all actives have a fitted effect of over 15% in size. In outline:
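Wild-type HepG2 cells, 2,000/well, settled 5 hr at 37 C and 5% CO2, then compound-treated for 17 hr; caspase-3/7 activity read by luminescent Caspase-Glo 3/7 after 30 min at room temperature.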

Assay [13] in a line: Caspase-3/7 induction in CHO-K1 cells by small molecules, qHTS cell viability counter screen (AID 1346979). Further: nearly all actives have a fitted effect of over 35% in size. In outline: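 Wild-type CHO-K1 cells were seeded at 1,500 per well, rested 5hr at 37 C, then exposed to compounds in DMSO. After 16hr, CellTiter-Fluor reagent was added and fluorescence read 1hr later as the viability measure.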
Assay [14] in a line: Caspase-3/7 induction in CHO-K1 cells by small molecules, qHTS assay (AID 1346980). Further: nearly all actives have a fitted effect of over 15% in size. In outline: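 Wild-type CHO-K1 cells exposed to compounds for 17hr at 37 C, 5% CO2. Caspase-3/7 activity then measured by Caspase-Glo 3/7 luminescence after 30min at room temperature.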
The target of assay [15] is Nuclear receptor subfamily 1 group I member 2 (Homo sapiens) (UniProt O75469). The experiment in a line: Human pregnane X receptor (PXR) small molecule agonists, qHTS assay (AID 1346982). Further: nearly all actives have a fitted effect of over 35% in size. In outline:
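Luminescence (ONE-Glo, 30 min RT) after 24 hr compound exposure of PXR-Luc HepG2 cells; cells rested 5 hr post-plating in 5% charcoal-stripped FBS medium.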

Assay [16] has as its target Nuclear receptor subfamily 1 group I member 2 (Rattus norvegicus) (UniProt Q9R1A7). The experiment in a line: Rat pregnane X receptor (rPXR) activation by small molecules, qHTS assay (AID 1346983). Further: nearly all actives have a fitted effect of over 20% in size. Conditions: rPXR luciferase reporter cells, One-Glo luminescence, 24 h; stronger effect = higher value. In outline:
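Cell-based rPXR activation assay: rPXR cells, 2,000 per well, rested 5hr at 37 C, then exposed to compounds in DMSO for 24 hr at 37 C. Luciferase activity read by One-Glo luminescence after 30 min at room temperature.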

Assay [17] has as its target Nuclear receptor subfamily 1 group I member 2 (Homo sapiens) (UniProt O75469). The experiment in a line: CYP3A4 induction through human pregnane X receptor (PXR) by small molecules, qHTS assay (AID 1346984). Further: nearly all actives have a fitted effect of over 40% in size. Further: potency means the concentration at half of the fitted maximal effect. In outline:
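DPX-2 reporter cells; 24h cpd, 37C; Luciferin-IPA 3uM final x3h; One-Glo 30 min RT; lumi read.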

For assay [18] the target is unchanged. Put plainly: Human pregnane X receptor (PXR) activation by small molecules, qHTS assay (AID 1346985). Further: nearly all actives have a fitted effect of over 40% in size. In outline:
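DPX-2 cells (HepG2 co-transfected with a PXR response element and a CYP3A4-promoter luciferase construct) were seeded at 2,000 per well, rested 5 hr at 37C, then exposed to DMSO-dissolved compounds for 24 hr. Activation was read as luciferase luminescence.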

In assay [19] the target is Acetylcholinesterase (Homo sapiens) (UniProt P22303). Put plainly: Acetylcholinesterase (AChE) small molecule antagonists: colormetric cell-based qHTS assay (AID 1347395; calls by dose curve; further: nearly all actives have a fitted effect of over 30% in size; further: potency means the concentration at half of the fitted maximal effect). In outline:
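SH-SY5Y cells, plated overnight at 37 C, were exposed to compounds for 30 min at 37 C and 5% CO2. Acetylthiocholine plus DTNB was then added, and thiocholine from endogenous AChE was quantified colorimetrically after 90 min at 37 C.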

Assay [20] can be described thus: Caspase-3/7 induction in HepG2 cells by small molecules, qHTS cell viability counter screen (AID 1346981). Further: series mostly up to about 92 µM; nearly all actives have a fitted effect of over 30% in size. In outline: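 Counter screen for cytotoxicity: HepG2 exposed 16 hr to compounds, then CellTiter-Fluor viability signal (fluorescence, 1 hr reagent incubation).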

The values below come from PubChem BioAssay (Tox21).

Unmarked numbers belong to inactive results. Results filed as inconclusive are left out. Activity calls are given as the source filed them. Unless noted, the call rests on the fitted dose curve; in most records, active means well fitted curve in the direction sought with a large enough effect in the repeat runs; inconclusive means weak or mixed curves; inactive means no such curve, though single readings can be large; an effect the other way counts as inactive or inconclusive.
On the % scale 0 is the no-effect control and ±100 the full control effect.

Chain of Nuclear receptor subfamily 1 group I member 2 (Homo sapiens) (O75469 whole entry, looked up): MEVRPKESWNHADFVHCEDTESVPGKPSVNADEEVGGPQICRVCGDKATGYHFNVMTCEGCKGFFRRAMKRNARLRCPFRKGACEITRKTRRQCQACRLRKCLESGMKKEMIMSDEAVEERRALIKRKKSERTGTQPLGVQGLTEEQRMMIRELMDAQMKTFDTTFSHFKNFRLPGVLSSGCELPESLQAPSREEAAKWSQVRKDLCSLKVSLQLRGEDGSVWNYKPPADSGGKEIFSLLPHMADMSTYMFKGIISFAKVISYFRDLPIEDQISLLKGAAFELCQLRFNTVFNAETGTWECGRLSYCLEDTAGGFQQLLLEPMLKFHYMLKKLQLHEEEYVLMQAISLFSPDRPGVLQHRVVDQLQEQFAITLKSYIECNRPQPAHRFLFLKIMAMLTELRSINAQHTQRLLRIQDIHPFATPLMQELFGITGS
Chain of Acetylcholinesterase (Homo sapiens) (P22303 whole entry, looked up): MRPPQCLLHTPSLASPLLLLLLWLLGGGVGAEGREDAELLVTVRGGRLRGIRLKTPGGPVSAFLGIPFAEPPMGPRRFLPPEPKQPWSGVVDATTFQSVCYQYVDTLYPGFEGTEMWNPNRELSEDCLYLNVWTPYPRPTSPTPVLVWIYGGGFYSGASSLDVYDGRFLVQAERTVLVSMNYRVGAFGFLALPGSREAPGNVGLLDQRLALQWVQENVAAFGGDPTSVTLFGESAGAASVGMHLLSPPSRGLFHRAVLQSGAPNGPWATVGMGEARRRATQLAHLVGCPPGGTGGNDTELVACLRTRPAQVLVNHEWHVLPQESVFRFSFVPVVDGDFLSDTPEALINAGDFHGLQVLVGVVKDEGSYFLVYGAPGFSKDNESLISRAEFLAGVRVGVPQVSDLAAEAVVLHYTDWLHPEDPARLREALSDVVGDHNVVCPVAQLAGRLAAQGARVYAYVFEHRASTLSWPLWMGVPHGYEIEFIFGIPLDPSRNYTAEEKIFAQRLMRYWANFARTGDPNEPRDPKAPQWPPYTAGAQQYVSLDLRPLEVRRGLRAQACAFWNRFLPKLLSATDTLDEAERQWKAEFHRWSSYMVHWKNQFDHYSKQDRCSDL
Chain of Thyrotropin-releasing hormone receptor (Homo sapiens) (P34981 whole entry, looked up): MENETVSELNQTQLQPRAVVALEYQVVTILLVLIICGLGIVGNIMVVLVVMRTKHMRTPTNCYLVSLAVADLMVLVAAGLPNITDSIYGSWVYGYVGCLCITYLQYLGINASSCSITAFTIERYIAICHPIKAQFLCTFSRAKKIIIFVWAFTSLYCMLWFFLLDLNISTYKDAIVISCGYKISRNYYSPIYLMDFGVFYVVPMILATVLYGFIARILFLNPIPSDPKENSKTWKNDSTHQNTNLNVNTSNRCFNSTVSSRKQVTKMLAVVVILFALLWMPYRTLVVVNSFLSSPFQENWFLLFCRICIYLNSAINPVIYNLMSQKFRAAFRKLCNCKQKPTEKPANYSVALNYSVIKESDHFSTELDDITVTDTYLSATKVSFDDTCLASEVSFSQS
Chain of Nuclear receptor subfamily 1 group I member 2 (Rattus norvegicus) (Q9R1A7 whole entry, looked up): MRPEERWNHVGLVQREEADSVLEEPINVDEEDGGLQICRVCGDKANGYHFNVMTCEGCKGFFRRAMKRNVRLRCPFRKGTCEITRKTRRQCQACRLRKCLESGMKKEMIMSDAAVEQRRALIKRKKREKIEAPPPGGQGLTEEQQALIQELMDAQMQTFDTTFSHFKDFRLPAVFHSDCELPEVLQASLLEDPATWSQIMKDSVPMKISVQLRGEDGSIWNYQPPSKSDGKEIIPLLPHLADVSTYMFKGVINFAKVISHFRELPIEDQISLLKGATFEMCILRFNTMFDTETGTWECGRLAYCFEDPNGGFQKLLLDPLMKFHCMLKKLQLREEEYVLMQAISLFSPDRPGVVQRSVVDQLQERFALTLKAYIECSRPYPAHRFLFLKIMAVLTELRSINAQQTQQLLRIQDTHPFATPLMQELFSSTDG

`CC1NCCOC1c1ccccc1` (stereo not drawn): the Potency result in assay [1], in [2], in [3], in assay [4], in assay [5] and in assay [7] was “inactive” each time. Also, the Potency result in assay [9], in assay [11], in assay [13], in assay [15], in assay [17] and in assay [18] was “inactive” throughout. For the same molecule, the Potency entry in assay [19] is “inactive”. Further, the result in assay [6], in assay [8], in assay [10], in [12] and in assay [14] was inactive. Also, in assay [16], the max activation is -1.57%.

For the molecule `CCOC(=O)C(SP(=S)(OC)OC)c1ccccc1` (stereo not drawn), the Potency entry in assay [1], in assay [2], in assay [4], in assay [5], in assay [7] and in [9] was “inactive” each time. Also, the Potency entry in assay [11], in assay [13] and in assay [20] was “inactive” throughout. Besides, the results for the Potency in [3] and in assay [19] were 48.6 µM (active) and 31.7 µM (active), respectively. Further, the outcome in assay [6], in [8], in assay [10], in assay [12] and in [14] was inactive.

With `Cc1cc(OC(=O)N(C)C)nn1C(=O)N(C)C`, the Potency result in assay [1], in assay [2], in [3], in [4], in assay [5] and in assay [7] was “inactive” each time. Moreover, the Potency entry in [9], in assay [11], in [13] and in assay [15] was “inactive” each time. In addition, the outcome in assay [6], in assay [8], in [10], in assay [12] and in [14] was inactive. In addition, in assay [19], the Potency was 7.1 µM (active).

Turning to `CCCCOC(C)=O`, the Potency result in assay [1], in assay [2], in assay [3], in [4], in assay [5] and in assay [7] was “inactive” each time. Besides, the Potency entry in assay [9], in [11], in assay [13], in [20] and in [19] was “inactive” throughout. Moreover, the molecule was called inactive in assay [6], in assay [8], in assay [10], in [12] and in assay [14].

With `O=C(O)C(Br)(Br)Br`, the Potency entry in [1], in [2], in assay [3], in assay [4], in assay [5] and in [7] was “inactive” throughout. Also, the Potency entry in [9], in assay [11], in [20], in [15] and in assay [19] was “inactive” each time. In addition, the molecule was called inactive in assay [6], in assay [8], in assay [10] and in [12].

For `CCC1(c2ccccc2)C(=O)N(COC)C(=O)N(COC)C1=O`, the Potency result in assay [1], in assay [2], in assay [3], in assay [4], in [5] and in assay [7] was “inactive” in each case. Moreover, the Potency entry in [9], in [11], in assay [20] and in assay [19] was “inactive” each time. The molecule was called inactive in assay [6], in [8], in [10] and in assay [12]. The max activation in assay [16] is 3%. Besides, in assay [17], the Potency was 10 µM (active).

Turning to `Cn1c(N)nc2c3cccnc3ccc21`, the Potency in assay [1] and in assay [11] was 26 µM (active) each time. Further, the Potency result in assay [2], in assay [3], in assay [4], in [5], in assay [7] and in assay [9] was “inactive” throughout. Besides, the result in assay [6], in [8], in [10], in assay [12] and in [14] was inactive.

For the molecule `O=C(Cl)C(Cl)Cl`, the Potency result in assay [1], in [2], in assay [3], in assay [4], in assay [5] and in assay [7] was “inactive” in each case. For the same molecule, the Potency entry in assay [9], in [11], in assay [13], in assay [20], in assay [15] and in [19] was “inactive” throughout. Also, the result in assay [6], in assay [8], in assay [10], in [12] and in assay [14] was inactive.
